Shown are actives, neighbours in structure and some others; about 9.3% of the full set was active somewhere.
ELG1 DNA repair – ELG1-dependent DNA repair inhibition. HEK293T ELG1-luciferase reporter, luminescence, 16 h; DNA damage induced by 5-fluorouridine. Potency, µM (highest dose often 46.1 µM), actives largely listed as inhibitors. hit rate 2.3% among 330,000. AID 504467; further: nearly all actives have a fitted effect of over 55% in size
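HEK293T cells expressing luciferase-tagged ELG1 (2,000/well) received 5-Fluorouridine plus compound or DMSO for 16 hr at 37 °C. Luciferase was read by ONE-Glo luminescence after 30 min at room temperature.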
FLuc counter – firefly luciferase modulation, counter-screen for miR-21 project; purified FLuc, Km substrates, luminescence inhibition; Potency, µM (doses to about 57.5 µM), actives largely listed as inhibitors; hit rate 6.9% among 360,000; AID 588342; further: nearly all actives have a fitted effect of over 55% in size
Target sequence (P08659 whole entry, looked up): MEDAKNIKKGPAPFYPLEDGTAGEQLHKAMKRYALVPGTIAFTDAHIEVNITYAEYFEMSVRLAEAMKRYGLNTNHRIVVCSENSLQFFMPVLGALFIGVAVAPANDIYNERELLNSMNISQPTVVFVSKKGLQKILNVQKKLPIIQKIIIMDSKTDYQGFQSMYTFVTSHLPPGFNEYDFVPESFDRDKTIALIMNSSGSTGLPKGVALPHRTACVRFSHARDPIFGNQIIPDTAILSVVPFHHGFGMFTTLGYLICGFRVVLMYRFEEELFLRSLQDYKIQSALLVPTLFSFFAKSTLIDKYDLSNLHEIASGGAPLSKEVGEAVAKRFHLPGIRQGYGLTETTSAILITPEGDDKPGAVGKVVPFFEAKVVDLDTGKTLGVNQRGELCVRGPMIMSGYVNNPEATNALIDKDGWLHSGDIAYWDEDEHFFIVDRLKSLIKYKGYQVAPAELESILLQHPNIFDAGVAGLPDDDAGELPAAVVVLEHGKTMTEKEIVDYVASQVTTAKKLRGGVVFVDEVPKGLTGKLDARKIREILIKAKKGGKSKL
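Purified P. pyralis luciferase (10nM final) with 10uM D-luciferin and 10uM ATP (Km levels) in 50mM Tris acetate pH 7.5, 10mM Mg acetate, 0.01% Tween-20, 0.05% BSA; qHTS 6-point titration, ~60 µM downward; luminescence read.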
Rab9 prom act – activators of Rab9 promoter; Huh7 Rab9 promoter-luciferase reporter, luminescence, 24 h; AID 485297; Potency, µM (titrated, usually from 9.22 µM), most hits filed as activators; hit rate 2.8% among 320,000; further: nearly all actives have a fitted effect of over 60% in size
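Promoter activation is measured as luciferase luminescence in Huh7 cells stably transfected with a Rab9 promoter–luciferase construct, following 24 h compound exposure at 37 °C and 10 min reagent incubation at ambient temperature.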
SMN2 splice up – increases expression of the SMN2 splice variant; AID 1458; hit rate 2.8% among 210,000; Potency, µM (titrated, usually from 46.1 µM), actives largely listed as activators; HEK293 SMN2-luciferase splicing reporter, luminescence, 30-36 h; further: nearly all actives have a fitted effect of over 55% in size
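qHTS luciferase splicing reporter: luminescence rises when SMN2 exon 7 is included in transfected HEK293 cells. Compound exposure lasted 30-36 h at 37C, with 4.5 mM final sodium butyrate as control, followed by a ONE-Glo read.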
NPC1 promoter act – activators of NPC1 promoter; Huh7 NPC1 promoter luciferase reporter, 24 h; Potency, µM (series often up to 9.22 µM), usual class: activators; hit rate 2.4% among 320,000; further: nearly all actives have a fitted effect of over 60% in size
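Stably transfected Huh7 (NPC1 promoter→luciferase), 1500 cells/well in Opti-MEM + 10% FBS, 2 h settle, then compound 24 h at 37 °C. Luminescence after 10 min with Amplite reagent.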
ELG1 genotoxic – induces genotoxicity in HEK293T cells with luciferase-tagged ELG1; AID 504466; Potency, µM (series often up to 46 µM), actives largely listed as activators; hit rate 1.3% among 330,000; HEK293T ELG1-luciferase reporter, luminescence, 16 h; further: nearly all actives have a fitted effect of over 60% in size
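Quantitative HTS format in 1536-well plates. HEK293T ELG1-luciferase reporter cells receive test compound and are incubated 16 hr at 37 °C, 5% CO2; ONE-Glo added, 30 min room temperature, then luminescence read.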
Numbers stand for hits; n = inactive; u = inconclusive; x = not tested or not shown; [ ] = another dose, or the depositor's remark. The call rests on the fitted dose curve; in most records, active means well fitted curve in the direction sought with a large enough effect; inconclusive means small, poorly fitted or top-dose-only effect, or another doubt; inactive means no such curve, though single readings can be large; an effect the other way counts as inactive or inconclusive.

SMILES | ELG1 DNA repair | FLuc counter | Rab9 prom act | SMN2 splice up | NPC1 promoter act | ELG1 genotoxic
CC(C)(C)CC(=O)N1CCC(c2nc3c(nnn3Cc3c(F)cccc3Cl)c(=O)[nH]2)CC1 | 16µM | n | n | x | n | n
O=C(Nc1ccc(F)cc1F)NC1CC1 | n | n | n | n | n | n
COc1ccc(-n2ncc3c(NCC4CCCO4)ncnc32)cc1 (centres undefined) | u | 11µM | 0.89µM | 11µM | 0.56µM | n
N#Cc1cc2c(nc1SCC(=O)Nc1nccs1)CCCCC2 | u | 0.67µM | 0.28µM | 1µM | 0.28µM | 0.12µM
O=C(Cc1sc(-c2ccccc2)nc1-c1ccccc1)Nc1ccccc1 | u | n | n | n | n | n
CCN(CC)c1ccc(C=Nc2ccc(N(C)C)cc2)c(O)c1 | u | 8.5µM | n | n | n | 13µM
O=C(OCc1nc2ccccc2s1)c1ccc(Br)o1 | u | u | n | n | n | n
CC(=O)Nc1ccc(NCC(=O)c2ccccc2)cc1 | n | 15.1µM | n | x | n | n
O=C(c1ccccc1)c1cnc(Nc2ccccc2Cl)s1 | u | 1.9µM | 1.3µM | 20µM | 1µM | u
Oc1c(C=Nc2ccccc2Cl)[nH]c2ccccc12 | u | u | 3.5µM | x | 2.8µM | u
CCOC(=O)c1cccc(NC(=O)CSc2nc3ccccc3c(=O)n2CCOC)c1 | 20.6µM | n | n | n | n | n
Cc1cc(C(=O)COC(=O)c2ccc[nH]c2=O)c(C)n1-c1ccccc1F | u | 1.51µM | 0.398µM | x | 0.316µM | u
COc1ccc(NC(=O)CSc2ncnc3c2cnn3CCc2ccccc2)cc1 | n | n | n | n | n | n
Cc1cccn2cc(COc3cccc([N+](=O)[O-])c3)nc12 | u | u | u | x | n | n
Cc1c(NC(=O)COC(=O)c2ccc(F)c(S(=O)(=O)N3CCOCC3)c2)c(=O)n(-c2ccccc2)n1C | n | n | n | n | n | n
COc1ccc(C2=NC(c3ccccc3)CO2)cc1 (centres undefined) | u | 1.5µM | 3.5µM | u | 3.2µM | u
COc1ccc(N/C=C2/Sc3ccccc3NC2=O)cc1 | u | 2.7µM | u | 13µM | u | u
Cc1ccc2nc(NC(=O)c3ccc(N4C(=O)CCC4=O)cc3)sc2c1 | u | u | n | n | n | n
O=C1c2ccccc2C(=O)N1CCc1nc2ccccc2c(=O)n1Cc1ccco1 | 21µM | n | n | n | n | n
COc1ccc(C(CNC(=O)C(C)(C)Oc2ccc(Cl)cc2)N2CCCC2)cc1 (centres undefined) | n | n | n | x | n | n
COc1ccc(-n2c(-c3ccc(C)cc3)n[nH]c2=S)cc1 | n | n | n | n | n | n
O=C(Nc1nc(-c2ccc(S(=O)(=O)N3CCOCC3)cc2)cs1)c1ccccc1 | 12.6µM | n | n | n | n | n
CCN(CC)C(=O)C1CCCc2c1[nH]c1ccc(Cl)cc21 (centres undefined) | u | n | n | 3.5µM | n | n
CCOc1ccc(-c2n[nH]c(=S)o2)cc1 | u | 11µM | n | n | n | n
Cc1ccc(CCNC(=O)C2=CCN(S(=O)(=O)c3ccccc3)CC2)cc1 | n | n | n | x | n | n[9.26 µM]
O=C1c2ccccc2-c2onc3ccc(Oc4ccccc4)c1c23 | u | n | n | n | n | n
CCOc1ccc2[nH]c(=O)c(CN(Cc3nnnn3Cc3ccco3)C3CCCCC3)cc2c1 | 10.3µM | n | n | x | n | n
COc1cc(OC)cc(C(=O)NNC(=S)Nc2ccccc2OC)c1 | n | 21.3µM | n | n | n | n
Cc1csc(=O)n1CCC(=O)OCc1nnc(-c2ccccc2)o1 | n | n | n | x | n | n

Assay outcomes from PubChem BioAssay.
